# Assay outcomes deposited in PubChem BioAssay by National Center for Advancing Translational Sciences (NCATS).
# An excerpt weighted towards active compounds, which were near 2.8% of everything screened.
# Pol eta inh: DNA polymerase eta (human) inhibition. Q9Y253. recombinant Pol eta, fluorescent DNA replication assay. Potency, µM (top dose mostly 114 µM), for inactives: at the highest dose activity change, negative = inhibition, actives largely listed as inhibitors. 390,000 compounds, 1.2% hits; also: potency is read from the fitted curve at half-maximal effect; % is scaled to controls: 0 for no effect and ±100 for the full control effect
#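 Fluorescent replication assay: 50 nM final substrate added after a 15 min room-temperature compound preincubation with 10 nM enzyme. Signal taken at 0 min and again at 10 min.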
# PI5P4Ka inh: PI5P4K alpha (human) kinase inhibition | P48426 | PI5P4Kalpha enzyme, ADP-Glo luminescence, 60 min; hits give low values | max response, % | 330,000 compounds, 1.2% hits | AID 652105; active = max response of -50% or lower; inconclusive = between -30% and -50%; inactive = -30% or higher; also: value at the top dose of about 77 µM; % is scaled to controls: 0 for no effect and ±100 for the full control effect
#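 qHTS, 1536-well: enzyme/substrate mix, compound by pin tool, 5 microM ATP final; RT 60 min; ADP-Glo reagents 1 (45 min) then 2 (30 min); luminescence.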
# POLB inh: blocks human DNA polymerase beta activity | P06746 | Pol beta primer extension/strand displacement, fluorescence kinetic | Potency, µM (doses to about 114 µM), inactives show at the top dose activity change, negative = inhibition, usual class: inhibitors | 340,000 compounds, 1.3% hits; also: potency is read from the fitted curve at half-maximal effect; % is scaled to controls: 0 for no effect and ±100 for the full control effect
#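 Enzyme-only controls used 10 nM Pol beta; buffer lacking enzyme served as negative control. Compound preincubated 15 min, then 50 nM substrate added; 0 and 10 min reads at room temperature.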
# Pol iota inh: inhibitors of human DNA polymerase iota | Pol iota fluorescent replication assay, 10 min | Potency, µM (doses to about 115 µM), without a hit: top-dose activity, negative = inhibition, actives largely listed as inhibitors | 390,000 compounds, 1% hits | AID 588590; also: potency is read from the fitted curve at half-maximal effect
# Target sequence (Q9UNA4 whole entry, looked up): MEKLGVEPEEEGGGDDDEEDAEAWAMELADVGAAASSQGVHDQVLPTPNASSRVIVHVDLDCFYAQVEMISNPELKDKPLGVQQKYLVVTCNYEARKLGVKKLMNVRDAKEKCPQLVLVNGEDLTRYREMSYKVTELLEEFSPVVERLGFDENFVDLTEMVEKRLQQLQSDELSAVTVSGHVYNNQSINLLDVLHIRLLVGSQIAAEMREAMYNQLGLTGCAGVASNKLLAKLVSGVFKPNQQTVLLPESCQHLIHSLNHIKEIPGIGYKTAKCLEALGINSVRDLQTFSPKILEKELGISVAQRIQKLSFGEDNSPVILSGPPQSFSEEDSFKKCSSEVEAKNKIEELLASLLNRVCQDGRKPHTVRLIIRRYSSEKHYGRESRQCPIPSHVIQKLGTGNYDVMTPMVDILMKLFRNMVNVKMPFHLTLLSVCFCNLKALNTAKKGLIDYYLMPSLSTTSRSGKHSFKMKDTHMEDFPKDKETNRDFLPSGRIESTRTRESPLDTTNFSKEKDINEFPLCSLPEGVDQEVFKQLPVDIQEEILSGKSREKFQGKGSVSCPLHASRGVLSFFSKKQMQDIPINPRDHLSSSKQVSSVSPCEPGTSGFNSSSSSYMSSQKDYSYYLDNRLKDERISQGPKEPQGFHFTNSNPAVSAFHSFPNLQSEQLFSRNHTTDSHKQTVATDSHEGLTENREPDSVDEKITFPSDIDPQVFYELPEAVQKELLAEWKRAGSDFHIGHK
#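 Pol iota at 10 nM preincubated 15 min with compounds at room temperature; reaction started with fluorescent substrate, 50 nM final. Fluorescence read kinetically at 0 and 10 min; buffer-only wells as negative control.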
# POLK inh: DNA polymerase kappa (human) inhibition. Q9UBT6. purified Pol kappa, fluorescent DNA synthesis assay, 10 min. Potency, µM (titrated, usually from 107 µM), without a hit: at the highest dose activity, negative = inhibition, actives largely listed as inhibitors. 400,000 compounds, 0.53% hits. AID 588579; also: potency is read from the fitted curve at half-maximal effect; % is scaled to controls: 0 for no effect and ±100 for the full control effect
#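 10 nM Pol kappa was preincubated with compounds for 15 min at room temperature. Reaction started with 50 nM (final) substrate. Fluorescence read kinetically at 0 and 10 min.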
# WRN inhibitor: inhibitors of human WRN helicase | Q14191 | WRN helicase unwinding, fluorescent forked duplex, kinetic | Potency, µM (titrated, usually from 114 µM), without a hit: at the highest dose activity change, negative = inhibition, hits mostly inhibitors | 360,000 compounds, 0.46% hits | AID 651768; also: potency is read from the fitted curve at half-maximal effect; % is scaled to controls: 0 for no effect and ±100 for the full control effect; nearly all actives have a fitted effect of over 55% in size
#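 Enzyme (20 nM final) and test compound sit together 15 min at room temperature before substrate addition. Substrate is a single-forked duplex oligonucleotide (100 nM) labelled with fluorophore and quencher, with 2 mM ATP; helicase unwinding raises red fluorescence, read kinetically.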
# An asterisk follows results filed as active; ? = inconclusive; · = no result shown; [ ] = remark or other dose. Unless noted, calls follow the shape of the dose curve; as a rule, active = well fitted curve in the direction sought with a large enough effect; inconclusive = small, poorly fitted or top-dose-only effect, or another doubt; inactive = no such curve, though single readings can be large; an effect the other way counts as inactive or inconclusive.
SMILES,Pol eta inh,PI5P4Ka inh,POLB inh,Pol iota inh,POLK inh,WRN inhibitor
Cc1cccc(C)c1NC(=O)Cn1c(=O)n(Cc2ccc(C(=O)NCc3ccco3)cc2)c(=O)c2sccc21,·,·,45µM*,45µM*,-21%,·
CC1=C(C(=O)Nc2ccccc2)C(c2ccc(Cl)cc2)n2c(s/c(=C/c3cccc(OCC(=O)O)c3)c2=O)=N1 (centres undefined),56µM*,?,79µM*,?,-13%,?
Cc1ccc(CSc2nnc(SCC(=O)N/N=C/c3c[nH]c4ccccc34)s2)cc1,?,-27,7.9µM*,3.5µM*,-22%,?
CCN(CC)CCCNC(=O)Cn1c(-c2cccs2)cc2cc(Cl)ccc21,-26%,·,-25%,10%,-13%,·
O=C(O)C1CCCCC1C(=O)Nc1nc(-c2ccc(Cl)s2)cs1 (centres undefined),45µM*,?,16µM*,?,?,-30%
COc1ccc(C)cc1NC(=O)C1COc2ccccc2C1 (centres undefined),-4%,·,-6%,-4%,-16%[60.1 µM],·
O=C(COc1ccc(/C=N/NS(=O)(=O)c2ccccc2)cc1)Nc1ccccc1,-14%,-10,19%,4%,-4%,-18%
O=C(N/N=C/c1ccco1)c1cccc(N2CCCC2=O)c1,?,2,?,?,-7%,-33%[57.1 µM]
Cc1cccc(CC(=O)N2CC(=O)Nc3ccc(Br)cc3C2c2ccc(F)cc2)c1 (centres undefined),-22%,·,11%,?,-12%,·
Cn1c(NCCCO)nc2c1c(=O)n(Cc1ccccc1F)c(=O)n2C,-15%,·,0%,23%,-18%,-7%
O=C(CSc1nc2ccccc2o1)N/N=C/c1ccccc1,-10%,3,19%,-18%,-6%,-2%
CC(=O)Nc1cc(-c2cccc(C(=O)NCCN(C)C)c2)cn2c(-c3cccc(C(F)(F)F)c3)cnc12,·,?,·,·,·,79µM*
Cc1cccc(CCNC(=O)c2nc(-c3ccc(Cl)cc3)n3c2CCCCC3)c1,-25%,·,10%,10%,-10%,·
CC(C)(C)NC(=O)C(c1ccnc2ccccc12)n1c(=O)c(-c2ccco2)nc2ccccc21 (centres undefined),·,?,·,·,·,-2%
COc1cc(/C=C2\SC(=Nc3ccccc3)NC2=O)cc(Cl)c1O,?,-104*,56µM*,-11%,-14%,?
CCS(=O)(=O)c1ccc2oc(Nc3cccc(OC)c3)nc2c1,-12%,·,35µM*,-10%,-5%,-6%
COc1cc(C2C(C#N)=C(N)OC3=C2C(=O)CCC3)c([N+](=O)[O-])cc1OC (centres undefined),20µM*,-13,2%,7.1µM*,89µM*,?
Cc1sc2nc(SCc3ccc(C(=O)O)cc3)n(Cc3ccco3)c(=O)c2c1C,79µM*,0,?,?,-5%,-19%
O=C(Nc1n[nH]c(=S)s1)c1ccco1,-3%,-61*,6%,?,56µM*,-8%[11.6 µM]
CC(=O)Nc1ccc(S(=O)(=O)CC(=O)CS(=O)(=O)c2ccc(NC(C)=O)cc2)cc1,35µM*,-6,·,·,·,-7%[11.6 µM]
CCn1cc(S(=O)(=O)c2ccc(C)cc2C)c(=O)c2cc(F)c(N3CCCCC3)cc21,4%,·,2%,-10%,-12%,·
Cc1ccc(NC(=O)Cn2c(=O)n(-c3ccc(C)cc3)c(=O)c3c2cnn3C)cc1,-3%,·,4%,-23%,-4%,·
N#C/C(=C/c1ccc(-c2ccccc2[N+](=O)[O-])o1)C(N)=O,3%,0,?,54%,-13%,-4%
O=C1NC(=Nc2ccccc2)S/C1=C/c1cccs1,6%,-12,32µM*,?,-2%,-10%
O=C(N/N=C/c1ccc(OC(=O)c2ccc([N+](=O)[O-])cc2)cc1)c1cccnc1,-6%,6,-2%,-4%,1%,0%
SMILES,Pol eta inh,PI5P4Ka inh,POLB inh,Pol iota inh,POLK inh,WRN inhibitor
CC(N)(Cc1ccc(O)c(O)c1)C(=O)O (centres undefined),-3%[57.1 µM],·,5.6µM*,?,?,·
O=C(NCC1CCCCC1)c1cc2ccccc2cc1O,-5%,5,-26%,13%,-25%,-1%
N#CC1=C(Nc2ccccc2Cl)SC2(CCCC2)NC1=O,·,-51*,·,·,·,8%[57.1 µM]
O=C1NC(=O)C(Cc2ccc(OCCN3COc4ccccc4C3=O)cc2)S1 (centres undefined),·,·,·,·,-8%[12 µM],·
CC(/C=C/c1ccco1)=N\NC(=O)c1cc(C)[nH]n1,79µM*,·,20µM*,18µM*,?,?
COC(=O)C1=C(C)N(Cc2ccc(OC)cc2)C(=O)C1,3%,·,6%,?,-3%,0%
O=C(CSc1nc(=O)[nH]c2c1CCC2)Nc1cc(C(F)(F)F)ccc1Cl,-21%,·,0%,33%,-7%[60.1 µM],·
C[C@@](N)(Cc1ccc(O)cc1)C(=O)O,·,·,·,·,-8%[60.1 µM],·
CCOC(=O)C(C)Sc1nc(-c2ccco2)cc(C(F)(F)F)c1C#N (centres undefined),-16%,-56*,-1%,?,-15%,?
COc1ccc(C(=O)Nc2ccccc2C(=O)OCc2cc(=O)n3c4c(sc3n2)CCCC4)cc1,2%,·,29%,11%,-2%[60.1 µM],·
CC(=O)Nc1c(Cl)cnn(-c2ccccc2)c1=O,-11%,0,·,-12%,4%,2%
CCCCN1C(=O)C(=O)N(CC(=O)Nc2sc(CC)cc2C(=O)OCC)C1=O,1%,6,·,79µM*,-6%,-13%[11.6 µM]
CCCn1c(NCc2ccco2)nc2c1c(=O)n(C)c(=O)n2C,?,?,22µM*,?,?,-9%[57.1 µM]
CC(=O)N1CCc2c(sc3nc(SCC(N)=O)n(-c4ccc(F)c(Cl)c4)c(=O)c23)C1,4%,·,-9%,-3%,5%,·
Nc1nc(N)c(S(=O)(=O)c2ccccc2)c(Nc2ccc(F)cc2)n1,-5%,·,2%,-3%,-1%,·
Nc1nccnc1C(=O)OCC(=O)Nc1ccc2[nH]c(=O)[nH]c2c1,22µM*,-10,·,20µM*,?,?
COc1cc(/C=N/n2c(-c3ccccc3)n[nH]c2=S)ccc1O,-13%,-6,1%,42%,5%,-4%
Cc1ccccc1Cc1c(C)nc2c(C(=O)NCc3ccco3)cnn2c1C,?,·,45µM*,?,-16%,-15%
NC(C(=O)O)C(O)c1ccc(O)c(O)c1 (centres undefined),·,·,·,·,0.24µM*,·
COc1cc(/C=N/Nc2nn3cnnc3c3ccccc23)ccc1O,?,·,50µM*,?,-2%,?
COc1cccc(OCC(=O)Nc2nnc3n2CCS3)c1,3%,·,16%,3%,-5%[60.1 µM],·
Cc1c([N+](=O)[O-])cc(S(=O)(=O)Nc2ccc(-c3ccc(N4CCCC4)nn3)cc2)cc1[N+](=O)[O-],18µM*,?,·,?,-32%,-5%[11.6 µM]
O=[N+]([O-])c1ccc(N=Nc2ccc(O)cc2O)cc1,-11%,-17,?,-1%,-5%,-18%
C#CCNC(=O)C1=C[C@@H](c2ccc(C#C)cc2)C[C@@H](OCCCCO)O1,25µM*,-56*,·,50µM*,?,-31%
